# In the library only some 6.3% were active in any assay of this set; here they are far more common.
# MPTP inh: inhibitors of mitochondrial permeability transition pore; 1.4% of 360,000 active; isolated mouse mitochondria, Ca2+ swelling absorbance, 30 min; inhibition, % at 10 µM;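 active = inhibition of 50% or more, scaled per plate between neutral and stimulator controls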;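 also: 0% = DMSO wells given calcium and 100% = 1 mM EGTA wells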
# Mdm2 MdmX PPI: disrupts the human Mdm2-MdmX interaction; 3% of 330,000 active; SaOS-2 split-luciferase Mdm2/MdmX complementation, luminescence; inhibition, % at 8 µM; AID 485346;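 active = inhibition of at least 50% at 8 µM in the primary screen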
# tim10-1 inh: growth inhibitors of tim10-1 mutant yeast; S. cerevisiae tim10-1 ts strain growth, BacTiter-Glo, 24 h; inhibition, % at 20 µM; 2.2% of 330,000 active; AID 463190;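 active = inhibition of at least 40%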;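 also: mutant grown at 25 °C; 0% = DMSO wells with yeast and 100% = wells holding no yeast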
# TIM10 inh: growth inhibitors of TIM10 yeast strain | S. cerevisiae TIM10 strain growth, BacTiter-Glo luminescence, 24 h | inhibition, % at 10 µM | 1.4% of 330,000 active;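 active = inhibition of 40% or more at the single tested concentration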;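 also: wild-type TIM10 isogenic control strain grown at permissive 25 °C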
# tim23-1 inh: tim23-1 yeast growth inhibition; 1.3% of 330,000 active; inhibition, % at 20 µM; S. cerevisiae tim23-1 growth, BacTiter-Glo luminescence, 24 h;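 active = growth inhibition of the mutant yeast at or above 50%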;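 also: temperature-sensitive mutant grown at 25 °C; plate controls were DMSO-treated mutant yeast for no effect and medium wells lacking yeast for full effect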
# Mdm2-MdmX conf: confirmation of human Mdm2/MdmX interaction inhibitors. 55% of 10,000 active. shares compounds with Mdm2 MdmX PPI. Mdm2-MdmX binding, luminescent assay. inhibition, % at 8 µM. AID 489028; in the data active = inhibition above about 40%
# FLuc counter: counter-screen for Mdm2/MdmX inhibitors: full-length luciferase | inhibition, % at 8 µM | SaOS-2 full-length luciferase counterscreen, luminescence | 77% of 6,200 active | shares compounds with Mdm2 MdmX PPI;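 active = mean inhibition at 8 µM reaching about 37%, which flags the compound as non-specific, limit read from the data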;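 also: p53-null SaOS-2 cells with luciferase driven by a doxycycline-inducible promoter; compound on cells about two nights before reading with doxycycline added after day one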
# * = called active by the depositor; / = no result given.
SMILES,MPTP inh,Mdm2 MdmX PPI,tim10-1 inh,TIM10 inh,tim23-1 inh,Mdm2-MdmX conf,FLuc counter
Cc1c(C(=O)NCc2cccc(C(F)(F)F)c2)sc(=O)n1Cc1ccc(C(=O)N(C)C)cc1,-2,/,/,/,/,/,/
CC(C)NC(=O)N(C)C[C@H]1Oc2ncc(Br)cc2C(=O)N([C@H](C)CO)C[C@@H]1C,0,/,/,/,/,/,/
CCn1c(NC(=O)c2ccc(COc3ccc(C)cc3[N+](=O)[O-])o2)nc2ccccc21,-2,59*,7,13,0,42*,94*
CCN1C[C@@H]2[C@@H]3C(=O)N(Cc4ccccc4)C(=O)[C@@H]3[C@](C)(C1=O)N2C(=O)c1ccc(C(F)(F)F)cc1,0,/,/,/,/,/,/
CC(C)(C)NC(=O)C(c1ccccc1F)n1c(=O)c(-c2cc3ccccc3[nH]2)nc2ccccc21 (configuration not stated),2,/,/,/,/,/,/
COc1cc(OC)cc(-c2c(-c3ccc(F)cc3)c3cc(-c4ccc(SC)cc4)ccc3n2C)c1,0,53*,-3,-6,-4,10,/
O=C1CCc2cccc(O)c2N1,0,/,/,/,/,/,/
C(=C\c1ccccc1)/CN1CCN(C(c2cccs2)c2nnnn2-c2ccc3c(c2)OCCO3)CC1 (configuration not stated),0,/,/,/,/,/,/
Cc1ccc(C(OC(=O)c2ccco2)C(=O)NCc2cccs2)cc1 (configuration not stated),0,-12,14,-3,20,/,/
COc1ccc2sc(-c3ccc(SC)cc3)c(-c3ccc(O)cc3)c2c1,3,54*,18,28,33,29,/
CCOC(=O)c1cccc(Nc2nc(-c3cccnc3)nc3ccccc23)c1,1,70*,12,-16,33,36,/
COc1ccc(/C=C2\SC(=S)N(CCCC(=O)NNC(=O)c3ccccc3O)C2=O)cc1,4,57*,-23,-29,-38,58*,46*
Cc1nc2c(C)cccc2cc1C(=O)N/N=C/c1ccc(N(C)C)cc1,1,50*,37,16,35,49*,57*
COc1ccc(CN2C(=O)CN(S(C)(=O)=O)CC2(C)C(=O)Nc2ccc3c(c2)OCCO3)cc1OC (configuration not stated),0,/,/,/,/,/,/
CO[C@H]1CN(C)C(=O)c2cc(NC(=O)C3CCCC3)ccc2OC[C@@H](C)NC[C@H]1C,1,/,/,/,/,/,/
CCOC(=O)c1c(Nc2ccc(Cl)cc2)sc(/C=C2\C=Nc3ccccc32)c1O,5,64*,9,-42,-15,18,/
CC1=CC(C)(C)N(S(=O)(=O)c2ccc(C)cc2)c2cc(C)ccc21,1,54*,22,34,43,69*,122*
COc1cc(/C=C2/C(=O)N(c3ccc(C)c(C)c3)N=C2C)cc([N+](=O)[O-])c1O,3,18,13,9,8,/,/
O=c1c2ccccc2nnn1CSc1nnc(-c2cccs2)n1Cc1ccccc1,-1,61*,21,29,21,49*,72*
Cc1cccc(C(=O)NNC(=O)c2cc3cc4ccccc4nc3s2)c1,0,51*,1,-6,16,7,/
COCCn1c(SC(C)C(=O)Nc2ncc(Cl)cc2Cl)nc2ccccc21 (configuration not stated),0,67*,19,7,26,50*,58*
c1ccc(Cn2c(Cn3c(-c4cnccn4)nc4ccccc43)nc3ccccc32)cc1,-2,/,/,/,/,/,/
CCc1ccc(C(O)(CC(C)C)C(CN2CCOCC2)c2ccccc2)cc1 (configuration not stated),0,83*,24,20,44,85*,27
COc1ccc(CN2CC[C@@H]3CN(C(C)=O)[C@H](c4ccccc4Br)C[C@@H]32)cc1,0,/,/,/,/,/,/
CC(=O)C1=CCC(c2ccco2)N(S(=O)(=O)c2ccc(C)cc2)C1 (configuration not stated),-3,/,/,/,/,/,/
SMILES,MPTP inh,Mdm2 MdmX PPI,tim10-1 inh,TIM10 inh,tim23-1 inh,Mdm2-MdmX conf,FLuc counter
O=C(CSc1nc(C2CC2)nc2ccccc12)Nc1ccccc1,0,30,1,-16,17,/,/
Cc1ccc(C2NC(=O)NC3=C2CCc2ccccc23)cc1 (configuration not stated),3,8,14,9,19,/,/
CN(Cc1cnc2nc(N)nc(N)c2n1)c1ccc(C(=O)N[C@@H](CCC(=O)O)C(=O)O)cc1,1,46,-9,3,-8,72*,30
Cc1ccc(NC(=O)CN2C(=O)S/C(=C\c3ccccn3)C2=O)cc1C,0,68*,-10,-4,-13,29,/
O=C(Nc1nc(-c2ccccn2)cs1)Nc1ccc(F)cc1F,0,59*,14,32,14,44*,51*
COc1cc(CNCCO)cc(Br)c1OCc1ccccc1Cl,10,57*,29,14,7,14,/
COc1ccc(NC(=O)c2cccs2)cc1OC,0,-1,-2,20,26,/,/
Cc1ccc(C(=O)N/C(=C/c2ccc(-c3ccc([N+](=O)[O-])cc3)o2)C(=O)NCCCN(C)C)cc1,-4,64*,-7,1,3,26,/
Cc1cc(-n2c(SCC(=O)Nc3ccc(F)c(F)c3)nc3n[nH]c(C)c3c2=N)ccc1Cl,1,94*,-3,-18,-7,71*,42*
COc1ccc2nc(C)cc(N/N=C/c3ccccc3)c2c1,25,100*,10,6,6,26,/
CCOC(=O)c1ccc(-c2ccc(C3Nc4ccccc4C(=O)N3O)o2)cc1 (configuration not stated),4,72*,16,1,34,62*,58*
O=C1c2cccc3cccc(c23)C(c2nc3ccccc3[nH]2)N1C1CC1 (configuration not stated),0,/,/,/,/,/,/
CC(=O)N1C[C@H]2CON(C)[C@H]2C[C@H]1c1cccc(N2CCOCC2)c1,0,/,/,/,/,/,/
C#CCN(C[C@@H](CC(C)C)NC(=O)OC(C)(C)C)S(=O)(=O)c1ccc(Br)cc1F,-1,/,/,/,/,/,/
CC1(C)CC[C@@]23CC[C@]4(C)[C@@](OC2=O)(C3C1)[C@H]1O[C@H]1C1[C@@]2(C)CC[C@H](O)C(C)(C)C2CC[C@]14C (some centres not stated),/,75*,-13,-5,5,-5,/
COc1ccc(C(O)c2ncc(-c3ccc4ccccc4c3)[nH]2)cc1F (configuration not stated),1,/,/,/,/,/,/
COC(=O)CCC(=O)NC(=S)Nc1sc(C)c(C)c1C(N)=O,0,61*,18,3,4,58*,91*
C=C(C)COc1ccc(-c2n[nH]c(C)c2-c2ccc(Br)cc2)c(O)c1,7,86*,-41,29,48,56*,51*
